# Measured values: PMC7862700, “An all-to-all approach to the identification of sequence-specific readers for epigenetic DNA modifications on cytosine”
# Legend:
# Test in all cases: DAPPL (digital affinity profiling via proximity ligation, sequencing); 10 mM Tris-HCl pH 7.5, 50 mM NaCl, 1 mM DTT, 4% glycerol, room temperature, 30 min; GST-TFs on glutathione beads, 16-mer random dsDNA library, 0.1% formaldehyde crosslink after washing; high values mean tight binding
# FLI1 = molecular target: T1, FLI1 (Homo sapiens, UniProt Q01543 1-452); details: protein: recombinant; tags: N-terminal GST; dsDNA, one strand shown
# T1 sequence: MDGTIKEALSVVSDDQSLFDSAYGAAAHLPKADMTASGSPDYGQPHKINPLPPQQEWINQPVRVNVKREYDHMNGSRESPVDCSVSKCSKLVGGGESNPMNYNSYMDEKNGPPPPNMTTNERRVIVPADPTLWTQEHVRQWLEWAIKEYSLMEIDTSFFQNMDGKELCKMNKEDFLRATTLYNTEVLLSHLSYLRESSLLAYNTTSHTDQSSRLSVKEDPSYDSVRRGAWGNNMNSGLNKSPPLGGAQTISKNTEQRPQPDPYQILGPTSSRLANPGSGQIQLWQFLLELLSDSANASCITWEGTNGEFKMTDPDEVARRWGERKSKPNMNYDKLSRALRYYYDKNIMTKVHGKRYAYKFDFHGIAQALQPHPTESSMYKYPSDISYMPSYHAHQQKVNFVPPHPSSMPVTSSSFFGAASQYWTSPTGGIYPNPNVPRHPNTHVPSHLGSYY
# Procedure, shortened: (§1)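 Pools were built from human transcription factors expressed in yeast as GST fusions, captured on glutathione beads and DNA-barcoded, along with a tag-only sample. Incubation with 200 nmole of a 16-mer random double-stranded DNA library lasted 30 min at room temperature in Tris/NaCl/DTT/glycerol buffer, and was followed by washing, 0.1% formaldehyde crosslinking, proximity ligation, PCR amplification and Illumina NextSeq500 sequencing. Binding signal is the quotient of each hexamer's read frequency for a factor and its frequency for the tag-only sample.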
# ELK1 = molecular target: T2, ELK1 (Homo sapiens, UniProt P19419 1-428); details: protein: recombinant; tags: N-terminal GST; dsDNA, one strand shown
# T2 sequence: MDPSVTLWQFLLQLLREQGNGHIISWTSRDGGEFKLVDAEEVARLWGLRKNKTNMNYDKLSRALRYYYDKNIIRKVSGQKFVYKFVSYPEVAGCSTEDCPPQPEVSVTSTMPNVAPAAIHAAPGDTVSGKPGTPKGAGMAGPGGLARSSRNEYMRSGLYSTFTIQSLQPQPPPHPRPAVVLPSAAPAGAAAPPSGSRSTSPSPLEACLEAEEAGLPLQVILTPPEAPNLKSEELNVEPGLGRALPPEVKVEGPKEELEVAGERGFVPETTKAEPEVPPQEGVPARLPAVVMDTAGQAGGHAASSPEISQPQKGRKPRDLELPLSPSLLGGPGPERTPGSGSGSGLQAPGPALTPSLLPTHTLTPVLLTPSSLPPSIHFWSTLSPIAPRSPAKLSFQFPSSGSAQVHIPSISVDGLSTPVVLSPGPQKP
# Procedure, shortened: as §1
# GABPA = molecular target: T3, GABPA (Homo sapiens, UniProt Q06546 1-454); details: protein: recombinant; tags: N-terminal GST; dsDNA, one strand shown
# T3 sequence: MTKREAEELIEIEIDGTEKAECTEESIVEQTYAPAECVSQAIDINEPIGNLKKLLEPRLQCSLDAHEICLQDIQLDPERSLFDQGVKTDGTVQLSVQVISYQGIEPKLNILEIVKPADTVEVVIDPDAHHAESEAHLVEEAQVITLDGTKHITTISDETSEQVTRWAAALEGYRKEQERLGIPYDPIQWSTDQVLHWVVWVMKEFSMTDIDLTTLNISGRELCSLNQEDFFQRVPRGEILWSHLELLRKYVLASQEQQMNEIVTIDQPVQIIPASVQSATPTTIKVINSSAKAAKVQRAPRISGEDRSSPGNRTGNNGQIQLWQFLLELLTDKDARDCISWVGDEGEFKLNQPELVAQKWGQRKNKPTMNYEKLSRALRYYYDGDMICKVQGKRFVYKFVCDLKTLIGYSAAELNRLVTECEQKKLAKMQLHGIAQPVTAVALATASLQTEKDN
# Procedure, shortened: as §1
# ERG = molecular target: T4, ERG (Homo sapiens, UniProt P11308 1-479); details: protein: recombinant; tags: N-terminal GST; dsDNA, one strand shown
# T4 sequence: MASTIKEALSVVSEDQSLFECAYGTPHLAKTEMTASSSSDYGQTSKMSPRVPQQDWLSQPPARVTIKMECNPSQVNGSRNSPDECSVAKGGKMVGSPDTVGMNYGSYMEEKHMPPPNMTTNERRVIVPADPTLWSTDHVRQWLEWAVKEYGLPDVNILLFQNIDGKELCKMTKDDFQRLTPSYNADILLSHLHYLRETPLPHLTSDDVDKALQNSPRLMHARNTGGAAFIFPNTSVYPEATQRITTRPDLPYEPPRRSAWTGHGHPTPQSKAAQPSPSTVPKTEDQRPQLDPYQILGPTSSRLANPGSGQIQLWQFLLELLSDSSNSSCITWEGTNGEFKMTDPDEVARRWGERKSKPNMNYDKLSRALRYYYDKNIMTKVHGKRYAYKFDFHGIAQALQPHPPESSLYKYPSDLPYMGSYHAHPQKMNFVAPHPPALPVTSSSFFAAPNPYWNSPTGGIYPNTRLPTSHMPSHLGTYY
# Procedure, shortened: as §1
# ELF1 = ELF1 (Homo sapiens, UniProt P32519 1-619); details: protein: recombinant; tags: N-terminal GST; dsDNA, one strand shown
# Procedure, shortened: as §1
# EHF = molecular target: T5, EHF (Homo sapiens, UniProt Q9NZC4 1-300); details: protein: recombinant; tags: N-terminal GST; dsDNA, one strand shown
# T5 sequence: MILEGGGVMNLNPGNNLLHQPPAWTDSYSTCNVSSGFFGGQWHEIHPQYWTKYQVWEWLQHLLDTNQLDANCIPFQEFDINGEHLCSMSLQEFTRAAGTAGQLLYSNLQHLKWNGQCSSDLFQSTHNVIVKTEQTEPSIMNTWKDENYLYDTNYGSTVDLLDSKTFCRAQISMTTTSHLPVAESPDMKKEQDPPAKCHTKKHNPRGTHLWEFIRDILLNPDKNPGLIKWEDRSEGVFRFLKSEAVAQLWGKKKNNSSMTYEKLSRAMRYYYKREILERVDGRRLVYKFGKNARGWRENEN
# Procedure, shortened: as §1
# SPI1 = SPI1 (Homo sapiens, UniProt P17947 1-270); details: protein: recombinant; tags: N-terminal GST; dsDNA, one strand shown
# Procedure, shortened: as §1
# SPIB = SPIB (Homo sapiens, UniProt Q01892 1-262); details: protein: recombinant; tags: N-terminal GST; dsDNA, one strand shown
# Procedure, shortened: as §1
# ELK3 = molecular target: T6, ELK3 (Homo sapiens, UniProt P41970 1-407); details: protein: recombinant; tags: N-terminal GST; dsDNA, one strand shown
# T6 sequence: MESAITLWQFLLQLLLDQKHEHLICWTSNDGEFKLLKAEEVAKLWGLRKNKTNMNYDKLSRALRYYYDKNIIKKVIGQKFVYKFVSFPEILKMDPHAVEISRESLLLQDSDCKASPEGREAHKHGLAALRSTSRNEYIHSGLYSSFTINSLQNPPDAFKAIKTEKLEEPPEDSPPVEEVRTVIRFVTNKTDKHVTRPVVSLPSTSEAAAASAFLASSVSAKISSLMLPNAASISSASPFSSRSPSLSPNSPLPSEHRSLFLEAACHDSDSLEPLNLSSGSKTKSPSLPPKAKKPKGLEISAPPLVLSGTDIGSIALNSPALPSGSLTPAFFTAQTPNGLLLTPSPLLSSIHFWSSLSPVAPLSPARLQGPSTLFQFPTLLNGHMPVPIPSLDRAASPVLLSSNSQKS
# Procedure, shortened: as §1
# FEV = molecular target: T7, FEV (Homo sapiens, UniProt Q99581 1-238); details: protein: recombinant; tags: N-terminal GST; dsDNA, one strand shown
# T7 sequence: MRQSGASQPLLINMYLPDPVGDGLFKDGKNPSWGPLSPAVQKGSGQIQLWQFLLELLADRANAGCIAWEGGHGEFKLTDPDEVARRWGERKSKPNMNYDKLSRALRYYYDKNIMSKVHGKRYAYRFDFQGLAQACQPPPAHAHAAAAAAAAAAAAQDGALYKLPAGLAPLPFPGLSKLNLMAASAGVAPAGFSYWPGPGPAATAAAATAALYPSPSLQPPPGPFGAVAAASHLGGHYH
# Procedure, shortened: as §1
# ETV5 = ETV5 (Homo sapiens, UniProt P41161 1-510); details: protein: recombinant; tags: N-terminal GST; dsDNA, one strand shown
# Procedure, shortened: as §1
# HSF1 = HSF1 (Homo sapiens, UniProt Q00613 1-529); details: protein: recombinant; tags: N-terminal GST; chain copies: 3; dsDNA, one strand shown
# Procedure, shortened: as §1
# SPIC = molecular target: T8, SPIC (Homo sapiens, UniProt Q8N5J4 1-248); details: protein: recombinant; tags: N-terminal GST; dsDNA, one strand shown
# T8 sequence: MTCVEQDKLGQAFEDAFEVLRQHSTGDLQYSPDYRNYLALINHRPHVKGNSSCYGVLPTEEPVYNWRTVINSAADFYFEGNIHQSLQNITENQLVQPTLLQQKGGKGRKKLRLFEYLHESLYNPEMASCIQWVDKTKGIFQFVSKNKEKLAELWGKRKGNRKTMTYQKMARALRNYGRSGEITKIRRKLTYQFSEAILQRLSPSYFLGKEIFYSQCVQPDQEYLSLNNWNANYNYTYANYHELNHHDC
# Procedure, shortened: as §1
# ELF4 = ELF4 (Homo sapiens, UniProt Q99607 1-663); details: protein: recombinant; tags: N-terminal GST; dsDNA, one strand shown
# Procedure, shortened: as §1
# ELK4 = molecular target: T9, ELK4 (Homo sapiens, UniProt P28324-2 1-405); details: protein: recombinant; tags: N-terminal GST; dsDNA, one strand shown
# T9 sequence: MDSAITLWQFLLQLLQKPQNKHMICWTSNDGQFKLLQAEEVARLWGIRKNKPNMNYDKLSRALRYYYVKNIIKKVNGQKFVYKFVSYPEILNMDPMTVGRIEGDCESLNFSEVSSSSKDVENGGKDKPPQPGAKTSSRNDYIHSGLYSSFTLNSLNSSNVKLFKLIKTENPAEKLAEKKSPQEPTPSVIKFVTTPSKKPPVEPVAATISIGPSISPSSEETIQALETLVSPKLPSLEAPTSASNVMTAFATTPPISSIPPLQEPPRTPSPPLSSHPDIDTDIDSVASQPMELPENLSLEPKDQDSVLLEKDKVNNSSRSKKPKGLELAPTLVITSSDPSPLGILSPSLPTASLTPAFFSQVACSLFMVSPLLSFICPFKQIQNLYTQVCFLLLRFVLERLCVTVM
# Procedure, shortened: as §1
# ETV2 = molecular target: T10, ETV2 (Homo sapiens, UniProt O00321 1-342); details: protein: recombinant; tags: N-terminal GST; dsDNA, one strand shown
# T10 sequence: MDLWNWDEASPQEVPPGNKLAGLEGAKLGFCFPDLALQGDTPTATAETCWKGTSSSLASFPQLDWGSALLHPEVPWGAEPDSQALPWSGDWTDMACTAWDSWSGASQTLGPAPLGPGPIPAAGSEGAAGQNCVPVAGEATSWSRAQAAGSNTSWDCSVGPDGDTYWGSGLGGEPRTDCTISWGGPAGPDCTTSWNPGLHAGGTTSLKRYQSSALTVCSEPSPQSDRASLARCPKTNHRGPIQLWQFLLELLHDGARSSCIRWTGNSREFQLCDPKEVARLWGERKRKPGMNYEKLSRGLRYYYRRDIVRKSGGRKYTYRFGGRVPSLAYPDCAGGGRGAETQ
# Procedure, shortened: as §1
# ELF3 = molecular target: T11, ELF3 (Homo sapiens, UniProt P78545 1-371); details: protein: recombinant; tags: N-terminal GST; dsDNA, one strand shown
# T11 sequence: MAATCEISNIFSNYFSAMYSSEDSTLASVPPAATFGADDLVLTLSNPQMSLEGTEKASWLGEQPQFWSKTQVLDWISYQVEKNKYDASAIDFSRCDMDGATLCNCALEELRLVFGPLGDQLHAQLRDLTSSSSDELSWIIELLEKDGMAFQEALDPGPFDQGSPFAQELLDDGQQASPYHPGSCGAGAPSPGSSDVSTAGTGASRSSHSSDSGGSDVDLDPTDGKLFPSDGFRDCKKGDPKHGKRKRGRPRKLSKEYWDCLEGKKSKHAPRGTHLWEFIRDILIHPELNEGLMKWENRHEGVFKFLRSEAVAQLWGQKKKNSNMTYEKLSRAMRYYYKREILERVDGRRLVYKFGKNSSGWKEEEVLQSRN
# Procedure, shortened: as §1
# CRX = CRX (Homo sapiens, UniProt O43186 1-299); details: protein: recombinant; tags: N-terminal GST; dsDNA, one strand shown
# Procedure, shortened: as §1
# ETV1 = ETV1 (Homo sapiens, UniProt P50549 1-477); details: protein: recombinant; tags: N-terminal GST; dsDNA, one strand shown
# Procedure, shortened: as §1
# Sequence of ELF1 (P32519 whole entry): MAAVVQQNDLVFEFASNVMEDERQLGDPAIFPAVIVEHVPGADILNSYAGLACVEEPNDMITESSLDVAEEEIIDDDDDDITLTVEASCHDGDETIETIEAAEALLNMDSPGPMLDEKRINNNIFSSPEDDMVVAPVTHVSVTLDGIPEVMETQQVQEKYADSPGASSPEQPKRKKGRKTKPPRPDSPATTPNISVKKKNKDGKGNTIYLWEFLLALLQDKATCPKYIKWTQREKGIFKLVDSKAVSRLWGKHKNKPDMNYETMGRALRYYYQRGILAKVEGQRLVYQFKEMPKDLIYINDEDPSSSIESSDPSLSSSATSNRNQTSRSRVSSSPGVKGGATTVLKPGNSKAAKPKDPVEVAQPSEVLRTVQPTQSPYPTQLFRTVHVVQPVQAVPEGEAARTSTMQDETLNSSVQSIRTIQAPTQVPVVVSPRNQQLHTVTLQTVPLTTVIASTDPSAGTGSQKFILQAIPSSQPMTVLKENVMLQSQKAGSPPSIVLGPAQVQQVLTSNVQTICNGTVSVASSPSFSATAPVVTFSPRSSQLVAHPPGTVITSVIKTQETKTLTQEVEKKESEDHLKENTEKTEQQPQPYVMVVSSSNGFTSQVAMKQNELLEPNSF
# Sequence of SPIB (Q01892 whole entry): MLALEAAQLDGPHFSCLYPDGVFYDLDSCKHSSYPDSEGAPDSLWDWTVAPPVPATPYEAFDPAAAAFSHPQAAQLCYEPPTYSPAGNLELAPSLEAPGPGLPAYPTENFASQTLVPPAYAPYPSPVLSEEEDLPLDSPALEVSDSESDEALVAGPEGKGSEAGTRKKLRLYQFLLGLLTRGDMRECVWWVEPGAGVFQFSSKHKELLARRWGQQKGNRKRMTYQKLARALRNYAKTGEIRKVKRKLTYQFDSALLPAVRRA
# Sequence of CRX (O43186 whole entry): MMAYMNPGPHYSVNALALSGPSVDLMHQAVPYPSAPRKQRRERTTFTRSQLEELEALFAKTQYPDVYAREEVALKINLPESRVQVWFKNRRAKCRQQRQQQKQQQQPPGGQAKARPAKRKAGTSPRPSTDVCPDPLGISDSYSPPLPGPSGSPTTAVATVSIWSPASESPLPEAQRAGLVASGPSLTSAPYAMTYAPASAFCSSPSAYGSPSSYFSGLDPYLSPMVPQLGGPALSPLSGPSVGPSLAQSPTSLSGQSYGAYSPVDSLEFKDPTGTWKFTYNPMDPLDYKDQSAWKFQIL
# Sequence of HSF1 (Q00613 whole entry): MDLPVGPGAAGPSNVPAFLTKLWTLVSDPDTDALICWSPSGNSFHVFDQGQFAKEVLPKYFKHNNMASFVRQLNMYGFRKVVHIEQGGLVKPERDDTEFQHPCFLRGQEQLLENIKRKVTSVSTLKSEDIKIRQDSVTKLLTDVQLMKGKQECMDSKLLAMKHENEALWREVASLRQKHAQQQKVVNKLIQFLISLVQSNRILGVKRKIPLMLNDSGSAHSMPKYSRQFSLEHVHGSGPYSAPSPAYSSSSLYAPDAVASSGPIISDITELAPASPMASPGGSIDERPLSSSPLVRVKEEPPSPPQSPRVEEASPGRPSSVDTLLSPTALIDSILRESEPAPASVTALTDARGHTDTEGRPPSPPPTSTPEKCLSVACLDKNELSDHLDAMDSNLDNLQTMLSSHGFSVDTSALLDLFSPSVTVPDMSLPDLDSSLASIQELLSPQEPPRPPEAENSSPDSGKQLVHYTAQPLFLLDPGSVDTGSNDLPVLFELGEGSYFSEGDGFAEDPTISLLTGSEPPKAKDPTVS
# Sequence of ETV5 (P41161 whole entry): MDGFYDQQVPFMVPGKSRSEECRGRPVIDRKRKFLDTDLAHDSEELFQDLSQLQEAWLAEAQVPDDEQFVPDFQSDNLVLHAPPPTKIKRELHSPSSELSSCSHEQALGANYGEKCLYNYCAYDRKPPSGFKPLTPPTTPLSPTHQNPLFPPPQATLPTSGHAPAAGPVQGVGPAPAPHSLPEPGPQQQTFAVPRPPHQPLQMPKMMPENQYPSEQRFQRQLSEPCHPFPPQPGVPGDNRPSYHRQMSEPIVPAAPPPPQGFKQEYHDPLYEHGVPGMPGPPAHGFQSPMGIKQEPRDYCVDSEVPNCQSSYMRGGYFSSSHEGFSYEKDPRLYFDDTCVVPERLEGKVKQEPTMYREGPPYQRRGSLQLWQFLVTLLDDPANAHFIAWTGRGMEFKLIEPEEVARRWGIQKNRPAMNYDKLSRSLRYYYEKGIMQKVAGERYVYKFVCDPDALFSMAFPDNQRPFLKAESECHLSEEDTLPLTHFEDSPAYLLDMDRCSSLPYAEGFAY
# Sequence of ETV1 (P50549 whole entry): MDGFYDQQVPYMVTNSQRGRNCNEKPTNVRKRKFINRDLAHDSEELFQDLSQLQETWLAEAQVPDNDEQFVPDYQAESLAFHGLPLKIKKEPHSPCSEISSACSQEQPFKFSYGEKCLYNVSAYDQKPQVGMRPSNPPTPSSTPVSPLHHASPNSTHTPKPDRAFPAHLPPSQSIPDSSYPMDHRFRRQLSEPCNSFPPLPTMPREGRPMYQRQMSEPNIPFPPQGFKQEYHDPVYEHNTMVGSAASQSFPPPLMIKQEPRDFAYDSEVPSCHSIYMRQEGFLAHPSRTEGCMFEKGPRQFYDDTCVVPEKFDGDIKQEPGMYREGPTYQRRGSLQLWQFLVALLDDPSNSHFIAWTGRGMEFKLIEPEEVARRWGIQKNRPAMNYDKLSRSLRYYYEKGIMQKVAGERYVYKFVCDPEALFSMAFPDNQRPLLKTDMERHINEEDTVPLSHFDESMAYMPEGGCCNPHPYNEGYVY
# Sequence of ELF4 (Q99607 whole entry): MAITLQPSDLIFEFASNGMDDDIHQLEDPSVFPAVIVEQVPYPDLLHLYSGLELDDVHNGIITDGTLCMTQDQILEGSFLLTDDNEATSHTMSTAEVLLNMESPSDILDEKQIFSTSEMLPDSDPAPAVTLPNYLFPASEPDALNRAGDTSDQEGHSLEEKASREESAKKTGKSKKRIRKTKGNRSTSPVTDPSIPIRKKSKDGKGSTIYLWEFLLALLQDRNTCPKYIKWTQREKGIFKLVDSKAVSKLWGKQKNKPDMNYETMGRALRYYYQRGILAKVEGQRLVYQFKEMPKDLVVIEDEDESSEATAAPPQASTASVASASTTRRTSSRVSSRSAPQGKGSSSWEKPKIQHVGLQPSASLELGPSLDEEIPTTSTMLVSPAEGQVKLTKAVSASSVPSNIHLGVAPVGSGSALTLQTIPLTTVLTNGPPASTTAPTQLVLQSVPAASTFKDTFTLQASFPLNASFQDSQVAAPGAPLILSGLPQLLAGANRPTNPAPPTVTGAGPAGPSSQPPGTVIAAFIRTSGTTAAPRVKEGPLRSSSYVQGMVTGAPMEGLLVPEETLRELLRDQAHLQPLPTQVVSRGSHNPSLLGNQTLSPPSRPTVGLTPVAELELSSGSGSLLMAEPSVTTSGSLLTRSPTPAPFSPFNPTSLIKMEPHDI
sequence,measurement,setting,value
ATACTC,binding signal,FLI1,"1.29 fold enrichment (6-mer frequency, TF over GST control)"
same,binding signal,ELK1,"1.32 fold enrichment (6-mer frequency, TF over GST control)"
same,binding signal,GABPA,"1.48 fold enrichment (6-mer frequency, TF over GST control)"
same,binding signal,ERG,"1.3 fold enrichment (6-mer frequency, TF over GST control)"
same,binding signal,ELF1,"1.38 fold enrichment (6-mer frequency, TF over GST control)"
same,binding signal,EHF,"1.33 fold enrichment (6-mer frequency, TF over GST control)"
same,binding signal,SPI1,"1.26 fold enrichment (6-mer frequency, TF over GST control)"
same,binding signal,SPIB,"1.32 fold enrichment (6-mer frequency, TF over GST control)"
same,binding signal,ELK3,"1.3 fold enrichment (6-mer frequency, TF over GST control)"
same,binding signal,FEV,"1.27 fold enrichment (6-mer frequency, TF over GST control)"
same,binding signal,ETV5,"1.22 fold enrichment (6-mer frequency, TF over GST control)"
same,binding signal,HSF1,"1.41 fold enrichment (6-mer frequency, TF over GST control)"
same,binding signal,SPIC,"1.42 fold enrichment (6-mer frequency, TF over GST control)"
same,binding signal,ELF4,"1.25 fold enrichment (6-mer frequency, TF over GST control)"
same,binding signal,ELK4,"1.23 fold enrichment (6-mer frequency, TF over GST control)"
same,binding signal,ETV2,"1.3 fold enrichment (6-mer frequency, TF over GST control)"
same,binding signal,ELF3,"1.23 fold enrichment (6-mer frequency, TF over GST control)"
same,binding signal,CRX,"1.37 fold enrichment (6-mer frequency, TF over GST control)"
same,binding signal,ETV1,"1.28 fold enrichment (6-mer frequency, TF over GST control)"
